This test concerns the target AMP-activated protein kinase, AMPK (Homo sapiens) (UniProt P54646+O43741+P54619+Q9UGJ0+Q9Y478+Q13131+Q9UGI9). Kind of test: AMP-dependent Kinase enzyme assay. An in vitro enzyme assay that detects ADP turnover that is directly proportional to AMPK activity. This uses naive AMPK that is activated during the assay with MK-8722. Particulars: 30 µM. Format: functional. The arrangement: scale not given: direction of the effect not stated beside the values.
Regarding `CC(C)C(=O)Nc1cccc(CNC(=O)CSCc2ccccn2)c1`, the Percent Effect came out at 1.74%.
Take `CC(C)c1nn(C)cc1CNCc1cccc(N(C)C)c1`: the Percent Effect was -15.4%.
The result for `Cc1cnn(C2CCCN(C(=O)c3cc(-c4ccco4)[nH]n3)C2)c1` (stereo not given) reads -19.9%.
The result for `O=C1CCC2(CCNCC2)CN1Cc1nnc2ccccn12` reads 8.07%; that for `CC(C)c1nnc(NC(=O)Cc2csc(-c3nnc[nH]3)n2)s1`, 6.49%; that for `O=C(NCc1nncn1C1CC1)c1ccccc1Oc1cccnc1`, -0.563%.
The value for `CCCC(=O)Nc1cccc(C(=O)N(C)CCCC2CCCO2)c1` (stereo not given) was 7.97%; that for `COc1ccc(C(=O)NCC2CCCN(C3CCOCC3)C2)c(O)c1` (stereo not given) was 14.3%; that for `C[S+]([O-])CCNC(=O)N1CCN(c2cc(F)ccc2F)CC1` (stereo not given) was 2.94%.
As for `COC(CNC(=O)c1ccoc1)c1cccc(Cl)c1` (stereo not given), the Percent Effect is -1.5%.
The result for `CC(Oc1ccc2c(c1)OCO2)C(=O)N1CCC(N2CCCC2)CC1` (stereo not given) reads 6.31%; that for `CCCc1ccc(CN2CCC3(CC2)CNC(=O)C3)o1`, 18.2%.
The value for `COCCN(C)C[C@@H]1CN(Cc2ccnc3ccccc23)C[C@@H]1CO` was -4.2%.
The value for `O=C(O)c1cnc(OCC2CC2)c(Cl)c1` was -1.49%; that for `CN(C)c1ccc(C(=O)Nc2cnn(Cc3ccccn3)c2)cc1` was -1.9%.
With `CC(C(=O)Nc1cccc(C(F)(F)F)c1)N(C)CCN1CCOCC1` (stereo not given), the Percent Effect is 8.76%.
The result for `COc1cccc(S(=O)(=O)N2CCCCC2CCN2CCOCC2)c1` (stereo not given) reads 39.4%; that for `Cn1ccnc1-c1cn(CCCc2nnc(N)s2)nn1`, -15.1%.
The value for `CCCC(C#N)NC(=O)c1sccc1CC` (stereo not given) was 6.7%; that for `CN(Cc1ncc(-c2ccccc2C(=O)O)s1)c1ncccn1` was -8.09%.
As to `Cc1ccc(-c2noc(C3CCN3C(=O)c3c(C)noc3C)n2)s1` (stereo not given), the Percent Effect came out at 5.86%.
The result for `Cc1nncn1CCN1C(=O)CC2(CCCC2)CC1=O` reads 9.66%; that for `O=C(CC1=CSC2=NCCN12)N1CCCC(CCc2cccc(F)c2)C1` (stereo not given), 13.4%.
The result for `Cc1cccc(N2CCN(C(=O)CNCCn3cccn3)CC2)c1` reads -3.32%; that for `O=C(c1cncc(NCC2COc3ccccc3C2)n1)N1CCCCC1` (stereo not given), 16.5%; that for `Cn1ccc(C(=O)N2CCC(Cc3ccc4ncccc4c3)CC2)n1`, 15.1%.
Regarding `N#Cc1cccc(NC(=O)N[C@H](CO)Cc2ccc(O)cc2)c1`, the Percent Effect was 6.46%.
The value for `CC(C(=O)Nc1nccs1)N(C)Cc1cccc(C#N)c1` (stereo not given) was 8.51%; that for `Cn1cc(N2CCN(c3ccc(C#N)cc3F)CC2=O)cn1` was 0.0438%; that for `CNC(=O)c1ccc(CN(C(C)C)C(C)C)o1` was -7.38%.
`CC(C)(C)CN(CCC#N)C(=O)Nc1cccc(N2CCNC2=O)c1`: the Percent Effect was -2.8%.
As for `CCC(NC(=O)C(C)(C)C)c1ccccc1C` (stereo not given), the Percent Effect came out at 5.82%.
Take `CC(NCc1nnc2n1CCCC2)c1nc(C(C)(C)C)no1` (stereo not given): the Percent Effect is -0.825%.
The value for `CNC(=O)c1cn2cc(-c3cccc(Cl)c3)n(CC3CC3)c(=O)c2n1` was -3.37%.
The value for `COc1cc(F)c(NCc2nc3ccccc3n2C)cc1OC` was -46.6%; that for `O=C(CN1CC(c2nc(-c3ccco3)no2)C1)NCCc1ccccc1` was -5%.
In the case of `CCN(Cc1ccccn1)C1CCN(c2ccccc2)C1=O` (stereo not given), the Percent Effect was -6.67%.
The result for `CC(C)c1nnc2n1CCN(Cc1ccc3c(c1)OCO3)CC2` reads 9.68%.
The result for `CC(=O)NCCNC(=O)c1cc(COc2ccccc2)[nH]n1` reads 14.5%; that for `O=C(NCc1ccnc(OCC2CC2)c1)C1COc2ccccc2O1` (stereo not given), 1.5%.

The values above are taken from ChEMBL document CHEMBL3988442, “University of Dundee, Small-Polar-MMV Screening Library” (2021).
